# Data reported in PubChem BioAssay (NCATS).
# Inconclusive results are not listed. Entries that show only a call come without a potency. The source made the active and inactive calls. The call rests on the fitted dose curve; in most records, active means well fitted cell-killing curve with a large enough effect; inconclusive means small, poorly fitted or top-dose-only effect, or effect the other way; inactive means no such curve, though single readings can be large or run the other way.
# Assay: Quantitative High-Throughput drug screen in 47 multiple myeloma cell lines against the NCATS MIPE library collection: KMS11_JCRBsus cell viability assay (AID 1919873); further: nearly all actives have a fitted effect of over 50% in size
# Conditions: KMS11 myeloma viability, CellTiter-Glo ATP luminescence, 48 h; series mostly up to 45.8 µM
# Method in brief: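 MIPE 4.0 approved/investigational drugs; 500 cells/well; 48 h 37 °C humidified 5% CO2; CTG luminescence readout; DMSO = 100%, media = 0% viability.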
# Potency means the concentration at half of the fitted maximal effect.
row,SMILES,Potency
1,c1cc(CN2CCCNCCNCCCNCC2)ccc1CN1CCCNCCNCCCNCC1,inactive
2,CCS(=O)(=O)Nc1ccc2[nH]c(O)c(C(=Nc3ccc(CN4CCCCC4)cc3)c3ccccc3)c2c1,0.166 µM (active)
3,COc1cc2c(cc1O)CCC1C2CC[C@@]2(C)C1CC[C@@H]2O (some centres not stated),0.743 µM (active)
4,C[C@H]1[C@@H](OC(=O)CCC(=O)O)O[C@@H]2O[C@@]3(C)CC[C@@H]4[C@H](C)CC[C@@H]1[C@@]24OO3,1.32 µM (active)
5,OCCNC1CCCc2c1[nH]c1ccc(-c3ccccc3)cc21 (configuration not stated),2.96 µM (active)
6,CC(=O)N[C@H]1[C@@H]([C@H](O)[C@H](O)CO)OC(C(=O)O)=C[C@@H]1N=C(N)N,inactive
7,CC(=O)O[C@]1(C(C)=O)CC[C@H]2[C@@H]3C=C(C)C4=CC(=O)CC[C@]4(C)[C@@H]3CC[C@@]21C,inactive
8,COc1ccc(CCC(=O)c2c(O)cc(O[C@@H]3O[C@H](CO)[C@@H](O)[C@H](O)[C@@H]3O[C@@H]3O[C@@H](C)[C@H](O)[C@@H](O)[C@@H]3O)cc2O)cc1O,inactive
9,C[C@H](NC(=O)[C@@H](O)c1cc(F)cc(F)c1)C(=O)N[C@@H]1C(=O)N(C)c2ccccc2-c2ccccc21,1.87 µM (active)
10,Cc1noc(-c2ccc(CSCCC(=O)O)cc2)c1NC(=O)OC(C)c1ccccc1Cl (configuration not stated),inactive
11,C[N+](C)([O-])CCNc1ccc(NCC[N+](C)(C)[O-])c2c1C(=O)c1c(O)ccc(O)c1C2=O,inactive
12,COc1cc(OC)cc(-c2ccc3ncc4ccc(=O)n(-c5ccc(N6CCNCC6)c(C(F)(F)F)c5)c4c3c2)c1,2.64 µM (active)
